# hNpr1 antagonist: antagonists of human natriuretic peptide receptor Npr1; AID 1347048; Potency, µM (titrated, usually from 46.3 µM), for inactives: at the highest dose activity change, negative = inhibition, usual class: inhibitors; HEK293 hNpr1 GloSensor cGMP, ANP-stimulated luminescence; 1.6% of 76,000 active; calls by dose curve; also: % is scaled to controls: 0 for no effect and ±100 for the full control effect; nearly all actives have a fitted effect of over 60% in size
#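 HEK293 cells stably expressing human Npr1 and cGMP GloSensor pGS-40F, loaded 2 h with 2% GloSensor reagent, given compound 30 min at room temperature. Luminescence read before and 20 min after 0.1 nM hNppA.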
# 3T3 cytotox: kills NIH 3T3 cells; NIH 3T3 viability, CellTiter-Glo ATP luminescence, 48-72 h; Potency, µM (doses to about 96.7 µM), without a hit: at the highest dose activity change, negative = cytotoxicity, actives largely listed as inhibitors; 4.3% of 94,000 active; AID 1345082; also: % is scaled to controls: 0 for no effect and ±100 for the full control effect; nearly all actives have a fitted effect of over 55% in size
#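 NIH 3T3 cells at 400 cells/well received 23 nL of compound by pintool and were incubated 48 or 72 h at 37 °C. Viability was read as ATP-coupled CellTiter-Glo luminescence.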
# HEK cytotox: cytotoxic compounds in HEK 293 cells. HEK 293 viability, ATP luminescence (CellTiter-Glo), 48-72 h. Potency, µM (titrated, usually from 115 µM), for the others: at the top dose activity change, negative = cytotoxicity, usual class: inhibitors. 6.6% of 94,000 active; also: % is scaled to controls: 0 for no effect and ±100 for the full control effect; nearly all actives have a fitted effect of over 60% in size
#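 Cytotoxicity was scored by loss of ATP-coupled luminescence (CellTiter-Glo) in HEK 293 cells. Compound treatment ran 48 or 72 hr at 37 degree Celsius, 5% CO2, 95% humidity.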
# GPT2 inhibitor: GPT2 alanine aminotransferase inhibition | Recombinant GPT2, coupled pyruvate oxidase/HRP Amplex Red fluorescence | Potency, µM (titrated, usually from 57.7 µM), for inactives: at the top dose activity change, negative = inhibition, most hits filed as inhibitors | 0.25% of 100,000 active | AID 1671188; also: % is scaled to controls: 0 for no effect and ±100 for the full control effect; nearly all actives have a fitted effect of over 60% in size
#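 GPT2 10ng/uL, a-KG 250uM, L-Ala 2mM, HEPES pH7.5 + 0.0001% Tween; 30 min RT. Then Amplex mix (PO/HRP/ThPP), 30 min RT dark, fluorescence. AOA 50uM used as positive control.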
# FLuc inh-1: Photinus pyralis luciferase inhibition; P08659; purified P. pyralis luciferase, luminescence, biochemical; Potency, µM (highest dose often 115 µM), most hits filed as inhibitors; 2.5% of 76,000 active; also: % is scaled to controls: 0 for no effect and ±100 for the full control effect; nearly all actives have a fitted effect of over 65% in size
# Target sequence (P08659 whole entry, looked up): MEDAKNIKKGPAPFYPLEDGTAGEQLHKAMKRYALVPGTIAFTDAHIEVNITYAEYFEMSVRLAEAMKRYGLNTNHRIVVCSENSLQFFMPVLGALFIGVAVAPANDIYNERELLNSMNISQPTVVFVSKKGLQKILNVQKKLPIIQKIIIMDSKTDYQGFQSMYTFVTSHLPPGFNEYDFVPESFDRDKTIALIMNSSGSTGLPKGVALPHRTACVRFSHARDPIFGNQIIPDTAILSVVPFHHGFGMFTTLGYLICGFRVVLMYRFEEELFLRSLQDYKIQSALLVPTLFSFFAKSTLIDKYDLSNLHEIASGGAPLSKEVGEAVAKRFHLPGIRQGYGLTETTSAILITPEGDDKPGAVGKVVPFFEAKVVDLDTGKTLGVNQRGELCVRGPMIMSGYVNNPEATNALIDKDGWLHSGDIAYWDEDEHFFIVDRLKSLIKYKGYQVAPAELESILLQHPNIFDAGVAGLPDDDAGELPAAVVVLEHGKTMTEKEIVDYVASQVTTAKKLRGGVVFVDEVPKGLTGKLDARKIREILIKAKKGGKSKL
#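 Biochemical qHTS: compound (6-point titration) added to 10uM D-luciferin plus 10uM ATP in Tris acetate pH 7.5 buffer with Mg, Tween-20 and BSA, then purified enzyme at 10nM; light output imaged.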
# FLuc SDR -ATP: binders stabilizing firefly luciferase, without ATP. shares compounds with FLuc inh-1. Purified FLuc-C-HiBiT, Nano-Glo HiBiT luminescence, no ATP. Potency, µM (series often up to 32.7 µM), without a hit: top-dose activation (signal gain), most hits filed as activators. 7.8% of 1,300 active. AID 1963318; also: nearly all actives have a fitted effect of over 55% in size
# FLuc SDR ATP: stabilizes firefly luciferase with ATP present | shares compounds with FLuc inh-1 | purified FLuc-C-HiBiT + ATP, HiBiT complementation luminescence | Potency, µM (doses to about 32.7 µM), inactives show top-dose activation (gain of signal), hits mostly activators | 8.7% of 1,300 active;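 also: signal reports ligand binding via conformational change of the enzyme rather than luciferase catalysis; % of control where 0% means no effect; nearly all actives have a fitted effect of over 55% in size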
# FLuc inh-2: blocks firefly luciferase enzymatic activity. 42% of 1,300 active. Potency, µM (series often up to 32.7 µM), inactives show at the highest dose activity change, negative = inhibition, actives largely listed as inhibitors. shares compounds with FLuc inh-1. purified FLuc-C-HiBiT enzyme, luciferin luminescence. AID 1963320; also: % is scaled to controls: 0 for no effect and ±100 for the full control effect; nearly all actives have a fitted effect of over 70% in size
# Starred values were filed as active, the others as inactive; i = inactive; ? = inconclusive; . = not tested or not shown; [ ] = another dose, or the depositor's remark. In the library only some 10% were active in any assay of this set; here they are far more common. Unless noted, calls follow the shape of the dose curve; as a rule, active = well fitted curve in the direction sought with a large enough effect; inconclusive = small, poorly fitted or top-dose-only effect, or another doubt; inactive = no such curve, though single readings can be large; an effect the other way counts as inactive or inconclusive. Potency is read from the fitted curve at half-maximal effect.
SMILES,hNpr1 antagonist,3T3 cytotox,HEK cytotox,GPT2 inhibitor,FLuc inh-1,FLuc SDR -ATP,FLuc SDR ATP,FLuc inh-2
CCCCNc1nc(N)c2[nH]c(=O)n(Cc3ccc(OCCN(C)C)nc3)c2n1,.,.,.,?,.,11%,8%,-5%
O=C(O)c1ccccc1C(=O)Nc1ccc(-c2ccccc2)cc1,.,.,.,i,.,.,.,.
COc1ccc(C(=O)Nc2noc3ccccc23)cc1,.,.,.,.,.,9.9µM*,3.1µM*,0.88µM*
O=C1NCc2ccccc2CC12CCCN2Cc1cccc(O)c1 (stereo unspecified),.,-3%,-19%,i,.,.,.,.
CCOc1ccc(C(=O)Nc2cc(-c3nc4cc(OC)ccc4o3)ccc2C)cc1[N+](=O)[O-],.,.,.,.,.,27%,18%,?
CCCCOC(=O)N1CCC2(CC1)[C@H](C(=O)OCC)[C@@H](OC)C(=O)N2C,.,?,-10%,.,.,.,.,.
CC(C)(Oc1nn(Cc2cccc(Cl)c2)c2ccccc12)C(=O)NC1CCC(O)CC1 (stereo unspecified),-26%,?,?,-7%,i,.,.,.
CS(=O)(=O)N1C[C@H]2CCN(C(=O)c3cc(F)ccc3F)C[C@H]21,4%,-1%,-10%,i,i,.,.,.
CCCN1CCc2nc(C(=O)Nc3ccccc3)oc2CC1,.,.,.,.,.,20%[49.3 µM],18%[49.3 µM],?
COc1cccc(CN2CCNc3cc(Nc4cccnc4)ncc3C2)c1,0%[70.6 µM],?,?,i,11µM*,32%[49.3 µM],15%[49.3 µM],?
C[S+](=O)([O-])NCc1nnc2n1C(C(=O)NCc1cccc(C(F)(F)F)c1)CC2 (stereo unspecified),.,-16%,i,0%,.,.,.,.
CNC(=O)c1cc(C2CC2)nc2onc(C3CCN(C(=O)Cc4ccc(OC)cc4)C3)c12 (stereo unspecified),.,-22%,1%,.,.,.,.,.
CCN1c2cc(C(=O)Nc3ccc(Br)cc3)ccc2C(=O)N2CCCC21 (stereo unspecified),-2%,i,40%,i,i,.,.,.
CN1c2cc(C(=O)Nc3ccc4c(c3)OCCO4)ccc2C(=O)N2CCCC21 (stereo unspecified),-12%,?,-27%,-1%,14µM*,28%,?,7.9µM*
CO[C@H]1C(=O)N(C2CCN(C(=O)c3nccc4ccccc34)CC2)[C@H]1c1ccncc1,.,?,?,i,.,.,.,.
COC(=O)CNC(=O)c1ccc2oc(-c3cccnc3)nc2c1,.,-23%,-5%,i,.,.,.,.
COc1ccc(C(O)Cn2ccn3nc(-c4ccc(C(C)C)cc4)cc3c2=O)cc1 (stereo unspecified),-2%,-4%,2%,0%,i,.,.,.
CCOC(=O)c1cccc(Nc2nc(-c3ccccc3)no2)c1,-30%,-27%,28µM*,i,1.8µM*,14%,?,?
Cc1ccc(C(=O)N2CCC3(CC2)CC(=O)N(c2ccccc2)c2ccccc2O3)cc1,27%,-26%,?,i,i,.,.,.
COc1ccc(C(=O)N2CCCC(C(=O)N3CCCC(c4nc5ncccc5[nH]4)C3)C2)cc1 (stereo unspecified),.,?,-33%,0%,.,.,.,.
COc1ccc(S(=O)(=O)Nc2cnc3c(c2)CCC3)cc1,.,?,?,-27%,.,.,.,.
CCOC(=O)C1CCCN(C(=O)C2CCc3nnc(C4CCN(C(C)=O)CC4)n32)C1 (stereo unspecified),.,-11%[138 µM],-5%[172 µM],i,.,.,.,.
O=C(NCc1ccco1)c1cccc2c1CCN2C(=O)Nc1ccc(F)cc1,?,?,?,-11%,2.2µM*,?,1.8µM*,1.1µM*
FC(F)(F)c1cccc(CN2CCOC[C@H](Oc3ccccc3)C2)c1,2%[70.6 µM],?,?,-13%[88.5 µM],i,.,.,.
COc1ccccc1Nc1ccnc(N2CCC[C@H]2C(=O)NC2CCCC2)n1,.,-22%,?,i,.,.,.,.
SMILES,hNpr1 antagonist,3T3 cytotox,HEK cytotox,GPT2 inhibitor,FLuc inh-1,FLuc SDR -ATP,FLuc SDR ATP,FLuc inh-2
CC(C)CCNC(=O)Cn1nc2n(c1=O)CCCCC2,1%,-15%,-6%,i,i,.,.,.
CC(C)NC(=O)c1ccc(-c2ccc(N3CCCCCC3)nc2)cc1,?,?,?,i,i,.,.,.
O=C(Cc1ccccc1)N1C[C@@H](CO)[C@@H]2Oc3c(F)cccc3[C@@H]21,.,-31%,?,.,.,.,.,.
COc1ccc(C2(C(=O)N3CCCCCC3c3nc(C4CC4)no3)CC2)cc1 (stereo unspecified),-15%,?,?,i,i,.,.,.
C[S+](=O)([O-])NCCNC(=O)c1ccc(-c2cncnc2)cc1,.,i,4%[172 µM],.,.,.,.,.
N#Cc1cccc(C(=O)N2CCC3(CC2)NC(=O)N(Cc2ccc(Cl)cc2)C3=O)c1,?,?,?,i,i,.,.,.
Cc1cccc(-n2ncc3c(N4CCCC(C)C4)ncnc32)c1 (stereo unspecified),.,.,.,.,.,3.9µM*,?,0.7µM*
Cc1ccc([S+](=O)([O-])N2CC(N3C(=O)c4c(c(C)nn4-c4ccccc4)C3C3CC3)C2)cc1 (stereo unspecified),.,-18%,-13%,.,.,.,.,.
COc1ccccc1-c1ccc(C(=O)N2CCC(NC(=O)C3CC3)CC2)cc1,.,?,?,i,.,.,.,.
COc1ccc2oc(=O)c(C(=O)Nc3cccc(C(=O)O)c3)cc2c1,.,.,.,.,.,12µM*,0.05µM*,0.016µM*
CCN1CCN(C(=O)c2cn3cc(-c4cccc(C(F)(F)F)c4)sc3n2)CC1,.,-24%,0%,i,.,.,.,.
CSCC(=O)N[C@H]1CCN2C(=O)c3cc(-c4ccc(SC)cc4)ccc3NC(=O)[C@H]12,5%,-17%,-8%,i,13µM*,23%,15%,?
CCCCn1c(=O)c(C(=O)N2CCC(C#N)CC2)nc2cccnc21,.,-24%[138 µM],-10%[172 µM],i,.,.,.,.
Cc1ccc(-c2noc([C@@H]3C[C@@H](O)CN3Cc3cccc(OC(F)(F)F)c3)n2)cc1F,-12%,?,?,?,i,.,.,.
O=C(Nc1nn(-c2cccc(F)c2)c2cccc(N3CCOCC3)c12)C1CCC1,?,?,45µM*,-7%,7.9µM*,?,11%,?
CC(=O)Nc1cccc(-c2cc3c(cn2)CN(Cc2ccccc2)CCN3)c1,2%[70.6 µM],?,?,4%[88.5 µM],14µM*,20%[49.3 µM],17%[49.3 µM],?
CCn1ncc(NC(=O)Cn2ncc3cc(-c4cccc(F)c4F)ccc32)n1,?,-54%,-67%,-4%,?,.,.,.

# High-throughput results from PubChem BioAssay.
